# Data: ChEMBL document CHEMBL4296182, “CO-ADD screening of NIH NCI Diversity Set V”
# For part of these data: Results with a measured potency or affinity are listed apart.
# Key:
# Staphylococcus aureus = experiment: Antibacterial activity against Staphylococcus aureus MRSA ATCC 43300 (CO-ADD:GP_020); MIC in CAMBH media using NBS plates, by Resazurin F(560/590); type: functional; settings: Concentration 20 uM, ASSAY_TEST Inhibition of Bacterial Growth, detection method Resazurin, Fluorescence (ex560/em590), MEDIA CAMHB, plate type 384well, CORNING #3640, time 18 hr
# Acinetobacter baumannii = experiment: Antibacterial activity against Acinetobacter baumannii ATCC 19606 (CO-ADD:GN_034); MIC in CAMBH media using NBS plates, by Resazurin F(560/590); type: functional; settings: Concentration 20 uM, ASSAY_TEST Inhibition of Bacterial Growth, detection method Resazurin, Fluorescence (ex560/em590), MEDIA CAMHB, plate type 384well, CORNING #3640, time 18 hr
# Escherichia coli = experiment: Antibacterial activity against Escherichia coli ATCC 25922 (CO-ADD:GN_001); MIC in CAMBH media using NBS plates, by Resazurin F(560/590); type: functional; settings: Concentration 20 uM, ASSAY_TEST Inhibition of Bacterial Growth, detection method Resazurin, Fluorescence (ex560/em590), MEDIA CAMHB, plate type 384well, CORNING #3640, time 18 hr
# Klebsiella pneumoniae = settings: Concentration 20 uM; ASSAY_TEST Inhibition of Bacterial Growth; detection method Absorption (OD600); MEDIA CAMHB; plate type 384well; NBS; CORNING #3640; time 18 hr
# Candida albicans = settings: 20 µM
# Cryptococcus neoformans = settings: Concentration 20 uM; ASSAY_TEST Inhibition of Fungal Growth; detection method Resazurin; Absorption (OD600-OD570); plate type 384well; NBS; CORNING #3640
Compound,Inhibition (Staphylococcus aureus) [%],Inhibition (Acinetobacter baumannii) [%],Inhibition (Escherichia coli) [%],Inhibition (Klebsiella pneumoniae) [%],Inhibition (Candida albicans) [%],Inhibition (Cryptococcus neoformans) [%]
O=C(Nc1ccc(Cl)c([N+](=O)[O-])c1)Nc1nc2ccccc2s1,44.46,0.46,3.52,21.95,9.03,11.69
OCc1ncc(-c2ccccc2)s1,-7.34,-9.91,3.7,5.05,2.13,-4.82
COc1cc(C(=O)C(=O)c2cc(OC)c(O)c(OC)c2)cc(OC)c1O,3.22,7.73,-5.19,5.73,3.18,0.06
Cc1ccc(Nc2nc(Cl)nc3ncn(C)c23)c(C)c1,8,11.23,-0.86,14.74,2.26,-7.52
Cc1ccc(CC#N)c(-c2c(CC#N)ccc(C)c2C)c1C,10.31,-9.1,13.28,6.29,3.94,-13.71
CC(=O)Nc1cccc(NC(C)=O)n1,23.71,-5.95,17.6,13.05,-2.4,-1.6
CC1=CC(C)(C)N=C(S)N1c1cccc2cc(S(=O)(=O)O)ccc12,-5.5,9.59,-20.55,7.04,8.59,39.69
ClCC(CNCc1ccccc1)c1ccccc1 (stereo not given),7.68,11.29,0.62,19.58,5.41,-7.48
CN1C(=C=Cc2cc(I)c(O)c(I)c2)C(C)(C)c2ccccc21,20.66,1.84,10.92,7.2,6.34,5.51
CCNc1ccccc1C(=O)O,19.64,-10.34,13.74,16.83,5.51,2.27
NC(=O)NC(=O)c1nccnc1C(=O)O,4.42,-16.67,10.6,1.89,0.76,-7.91
NC(=O)c1ccc(Cl)c2ccccc12,11.2,-9.07,13.67,7.47,6.64,-4.82
CC(C)N(Cc1ccccc1)S(=O)(=O)c1nc(C(C)(C)C)n[nH]1,14.24,7.66,0.73,17.58,0.76,-4.79
N=C(NOC(=O)c1ccccc1)C(Cc1ccccc1)C(=O)NOC(=O)c1ccccc1 (stereo not given),11.08,-11.45,18.34,10.4,7.02,-11.11
FC(F)(F)c1nc2nc(Cl)c(Cl)nc2n1CCCN1CCOCC1,14.57,9.11,-16.14,4.93,5.42,38.81
Oc1ncnc(CN2CCCCC2)c1O,7.4,1.82,7.79,2.35,-1.92,-11.85
CC(C)C(=O)c1ccc(O)c(O)c1,-0.55,-3.52,-12.2,9.02,3.31,21.92
Sc1ncc2cnccn12,-4.23,-8.79,10.26,3.96,0.86,-12.71
c1ccc(-c2nnc(-c3ccccn3)s2)nc1,3.28,-18.69,9.86,4.63,4.16,-18.42
Oc1c(Cl)cc(Cl)cc1C1Nc2ccccc2-n2cccc21 (stereo not given),8.71,9.53,-0.55,11.09,1.7,-0.72
CCOC(=O)C(=O)C1C(=O)Nc2ccccc21 (stereo not given),11.5,4.6,-3.33,15.66,13.9,-6.08
N=C(N)Nc1ccc(NC(=N)N)cc1,18.17,-6.06,9.96,17.17,-1.51,-0.62
O=C(Nc1cccc2ccccc12)c1ccccc1,1.57,-13.68,5.05,-4.37,0.1,-4.91
Oc1ccc(/N=N/c2nccs2)c(O)c1,-2.42,12.54,-3.78,17.07,29.2,2.7
CCCc1nc(NC(=O)c2ccccc2)nc(NC(=O)c2ccccc2)n1,-10.01,-7.86,8.74,10.41,3.97,-9.1
